# According to PubChem BioAssay AID1626 (SRMLSC, 2009):
# In all, about 220,000 compounds went through this assay and about 2,000 (0.91%) were called active. Another 2% or so got no clear call; they are omitted. These entries were drawn from the full list. Results with a measured potency or affinity are listed apart. A number with no mark means an inactive call. Rule as the data show it: inconclusive = inhibition above about 80% without an active follow-up result; inactive = below that; test concentration not stated here.
# Test: M. tuberculosis H37Rv growth inhibitors, H37Rv strain (AID 1626);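 also: bacteria incubated seven days before Alamar blue readout; 0% = bacteria only wells and 100% = bacteria with antibiotic wells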
# Conditions: active compounds read high, concentration not given here
row,Compound,inhibition
1,CC1CCN(S(=O)(=O)c2ccc3[nH]c(=O)cc(C(=O)O)c3c2)CC1,-1.86%
2,NS(=O)(=O)c1ccc(Sc2nc3ccccc3s2)c([N+](=O)[O-])c1,5.37%
3,CS(=O)(=O)c1ccc(Sc2nc3ccccc3s2)c([N+](=O)[O-])c1,76.8%
4,CN1CCc2c(C#N)c(N3CCOCC3)nc(NCC3CCCO3)c2C1 (centres undefined),-11.2%
5,C=CCSc1nnc(-c2sc(-c3ccccc3)nc2C)n1C,6.24%
6,C#CCOCCOCCOCCNc1nc(N2CCN(C(=O)[C@H](CCC(=O)O)n3cc(C(N)CC(C)C)nn3)CC2)nc(N2CCN(C(=O)[C@H](Cc3ccc(O)cc3)n3cc(C(N)CC(C)C)nn3)CC2)n1 (some centres undefined),-8.68%
7,O=C(Nc1ncc(Cc2ccccc2Cl)s1)c1ccc([N+](=O)[O-])cc1,-9.37%
8,O=C(Nc1ncc(Cc2ccccc2)s1)C1COc2ccccc2O1 (centres undefined),13.8%
9,Cc1ccc(C(=O)Nc2ncc(Cc3ccccc3)s2)o1,-9.94%
10,CC(C)C(=O)Nc1ncc(Cc2ccccc2Cl)s1,-0.08%
11,O=C(Nc1ncc(Cc2cccc(Cl)c2)s1)c1ccc([N+](=O)[O-])cc1,-4.66%
12,CC(C)C(=O)Nc1ncc(Cc2ccc(Cl)cc2)s1,18.6%
13,Cc1ccc(C(=O)Nc2ncc(Cc3ccc(SC(F)F)cc3)s2)cc1,6.66%
14,CC(=O)Nc1ncc(Cc2cccc(Cl)c2)s1,3.07%
15,COc1cccc(C(=O)Nc2nnc(Cc3ccc(OC)c(OC)c3)s2)c1,4.42%
16,COC(=O)C1=C(C)N(Cc2ccco2)C(=O)N[C@H]1c1cccc(C(F)(F)F)c1,-4.29%
17,COC(=O)C(NC(=O)CSc1nc(N)cc(=O)[nH]1)c1ccccc1 (centres undefined),6.05%
18,Cc1ccc(SCC(=O)N(C)C2CCS(=O)(=O)C2)cc1 (centres undefined),71.9%
19,O=C(N/N=C/c1ccc(OCCCF)cc1)c1ccc(C(F)(F)F)cc1,-7.89%
20,O=C(CSc1nnc(CNc2ccc(F)cc2)n1Cc1ccccc1)NCc1ccco1,-3.56%

row,Compound,inhibition
1,CCN(CC)C1=N/C(=C\c2ccc(OC)cc2)C(=O)N1c1ccccc1,5.04%
2,COc1cc(NC(=O)CSc2nc3ccccc3cc2Cc2ccccc2)cc(OC)c1,-2.51%
3,CCCCCn1c(SCc2cccc(C)c2)nc2c1c(=O)[nH]c(=O)n2C,14.6%
4,CC/C(=N\NC(=O)c1cccnc1)c1ccc2c(c1)OCCO2,3.21%
5,CC1(C)CC(NC(=O)CCc2nnc(CCCCc3ccccc3)o2)CCO1 (centres undefined),-4.26%
6,Cc1ccc(NC(=S)N(CCN2CCOCC2)Cc2cc3cc4c(cc3[nH]c2=O)OCCO4)cc1,2.46%
7,Oc1ccc2ccccc2c1CNn1cnnc1,1.43%
8,NC(=S)Nc1cnc2ccccc2c1,0.46%
9,Cn1c(NCc2c(O)ccc3ccccc23)nc2ccccc21,6.55%
10,COc1cccc(CNc2ncc(Br)cc2Br)c1O,-8.94%
11,CCN(CC)C(=O)Nc1cnc2ccccc2c1,63.2%
12,COc1cccc(CNc2cccc3cccnc23)c1O,6.53%
13,Cc1nc(SCC(=O)Nc2cccc(Cl)c2)n[nH]1,-3.06%
14,O=C1CCC/C(=N\NC(=O)c2ccc(COc3ccccc3-c3ccccc3)cc2)C1,4.62%
15,Cc1cccc(N2CC(C(=O)OCC(=O)c3ccc(OC(=O)c4cccs4)cc3)CC2=O)c1C (centres undefined),1.47%
16,CN(CCOC(=O)c1ccc2c(c1)OCO2)C(C)(C)C,-1.44%
17,CC1=CC2=NC(=O)/C(=C\c3cccn3CCOc3cc(C)ccc3C)C(=N)N2O1,12.3%
18,O=C(CCc1ccccc1)N1N=C(c2ccncc2)CC1(O)C(F)(F)F (centres undefined),-7.97%
19,O=C(NCCN1CCCCC1)Nc1ccc(F)c(Cl)c1,-6.79%
20,Cc1ccc(N=Nc2c(C)[nH]n(C(N)=S)c2=O)cc1,-3.59%

row,Compound,inhibition
1,Cc1[nH]n(C)c(=O)c1N=Nc1ccc(S(C)(=O)=O)cc1,-6.82%
2,COc1ccc(-c2nnc(SCC(=O)NC(C)C)n2CC2CCCO2)cc1OC (centres undefined),-10.3%
3,COc1ccc(C2/C=C\CN(C(=O)Oc3ccc(C(F)(F)F)cc3)CC(=O)N2Cc2ccc(F)cc2)cc1 (centres undefined),2.36%
4,COc1ccc(C2/C=C\CN(C(=O)Nc3ccccc3)CC(=O)N2Cc2ccc(F)cc2)cc1 (centres undefined),-8.73%
5,COc1ccc(NC(=O)C(=O)NCCCn2ccnc2)cc1,-13.8%
6,O=C(Nc1csc([N+](=O)[O-])c1)Nc1c(Cl)cccc1Cl,0.45%
7,O=C(Nc1csc([N+](=O)[O-])c1)Nc1ccccc1Cl,76.8%
8,O=C(CN(CCc1ccccc1)S(=O)(=O)c1ccc(Br)cc1)N/N=C/c1ccccc1C(=O)O,1.98%
9,COc1ccc(-n2nc(C(N)=O)c(O)cc2=O)cc1,-4.24%
10,COc1ccccc1CNC(=O)CN1C(=O)CSc2ccc(S(=O)(=O)N3CCCC3)cc21,-3.73%
11,CCOC(=O)c1ccc(N2C(=O)c3n[nH]c(C)c3C2c2ccco2)cc1 (centres undefined),0.01%
12,CCOC(=O)c1ccc(N2C(=O)c3n[nH]c(C)c3C2c2ccccc2)cc1 (centres undefined),-3.14%
13,Cc1[nH]c2ccc(F)cc2c1CCN(Cc1cccnc1)C(=S)Nc1ccccc1,-0.56%
14,CCCCCCCN1C2=NCCN2c2ccccc21,-5.76%
15,CCCCC1=CC2=CC(=O)C(C)(OC(=O)CC)C(=O)C2=CN1CCN1CCOCC1 (centres undefined),2.28%
16,Cc1ccc(C2C(C#N)=C(N)OC3=C2C(=O)CC(C)(C)C3)s1 (centres undefined),2.18%
17,CC1(C)CC(=O)C2=C(C1)OC(N)=C([N+](=O)[O-])C2c1cccs1 (centres undefined),3.66%
18,O=C1/C(=C/c2ccccc2Cl)N2CCC1CC2,7.2%
19,Cc1ccc2c(c1)C(c1ccncc1)=NNC(c1ccc(F)cc1)=N2,5.08%
